Measurements as given in PubChem BioAssay (NCI).
The panel holds about 79,000 compounds, 15% with a hit somewhere; the sample as a whole holds those more often. Values without a mark were called inactive. Calls of active or inactive are those of the source. Cut-off read from the data, not from the text of the source: active = growth inhibition above about 70%; inactive = the rest.

Experiment: NCI Yeast Anticancer Drug Screen. Data for the rad52 strain (AID 147);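 note: 0% = growth of vehicle-treated control cultures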
Details: S. cerevisiae rad52 mutant growth inhibition; at 11.0 µM; hits give high values
Outline: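 Read-out: growth inhibition versus vehicle-treated controls. Cells were a DNA repair-deficient yeast strain treated with compounds.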

Going from `CCC/C(Cl)=N\OC(=O)Nc1cccc(C(F)(F)F)c1` to `CC(=O)Nc1ccc2c(c1)C(=Nc1ccc(C(=O)O)cc1)c1ccccc1-2`, the growth inhibition falls from 10% to 4%.

Going from `[O-][n+]1c2ccc(O)cc2nc2ccc(Cl)cc21` to `O=C(O)C1OC1(c1cccc(Cl)c1)c1ccccc1Cl` (stereo not drawn), the growth inhibition falls from 45% to 13%.

First: Clc1ccccc1C1OC1c1ccccc1Cl (stereo not drawn)
Second: O=C1c2ccccc2-c2n[nH]c3cccc1c23
The growth inhibition of the first is lower: -61% for the first, 69% for the second.

First: c1ccc2c(c1)c1ncccc1c1nccnc21
Second: COc1ccc(OC)c2cc3ccccc3cc12
The growth inhibition of the first is higher: 26% for the first, 6% for the second.

Going from `COc1cc(C2c3cc4c(cc3OC(NNc3ccccc3)C2C)OCO4)cc(OC)c1OC` (stereo not drawn) to `CNC(=O)OCc1c(COC(=O)NC)c(-c2ccc(-c3ccccc3)cc2)n(C)c1C`, the growth inhibition falls from 59% to -27%.

First: O=C1c2cc([N+](=O)[O-])ccc2-c2cccc(F)c21
Second: COc1ccc2c(c1)C(=O)c1ccccc1C2
The growth inhibition of the first is higher: 57% for the first, 20% for the second.

First: CCCCCCCCCCCC(=O)N(C)C
Second: CCCCCCCCCCNC(=O)OCC
The growth inhibition of the first is lower: -19% for the first, 11% for the second.

First: CCCCCCCCCCCC1=C(O)C(=O)C=C(O)C1=O
Second: CCCCCCCCCCC1CCC(=O)O1 (stereo not drawn)
The growth inhibition of the first is higher: 68% for the first, -1% for the second.

First: Cc1ccc(CSC(N)=Nc2ccccc2)cc1C
Second: Cc1ccc(S/N=C\c2ccccc2O)cc1
The growth inhibition of the first is higher: 21% for the first, -3% for the second.

Going from `O=[N+]([O-])c1cc(CCl)ccc1CCl` to `O=[N+]([O-])c1cccc2nccc(NCCCO)c12`, the growth inhibition falls from 69% to 11%.

First: CC1=C(C)Cc2c(O)ccc(O)c2C1
Second: Cc1ccc(CCC2=CCCc3c2ccc2ccccc32)cc1
The growth inhibition of the first is higher: 25% for the first, 0% for the second.

First: CCC(=O)OCCn1c2nc(=O)[nH]c(=O)c-2nc2cc(C)c(C)cc21
Second: Cc1ccc2[nH]c3c(C)c4cc[n+](C)cc4c(C)c3c2c1
The growth inhibition of the first is lower: -5% for the first, 34% for the second.

Compared with `O=C(OCCN1CCCCCC1)C(c1ccsc1)C1CCCCC1` (stereo not drawn), `COc1ccccc1C(=O)OCC1CCCN2CCCCC12` (stereo not drawn) is higher in growth inhibition: 50% for the first, 57% for the second.

Going from `Oc1c(Br)cc(Br)cc1C1CCCCC1` to `O=C(OCC=C1CCCC1)c1cc([N+](=O)[O-])cc([N+](=O)[O-])c1`, the growth inhibition rises from -2% to 21%.

Going from `CC1(C)[C@@H]2CC[C@]1(C)[C@H](OC(=O)CSC#N)C2` to `N#CN1C2CCC1CC(=O)C2`, the growth inhibition falls from 20% to -21%.

Compared with `S=C(N/N=C(/c1ccccc1)c1ccccn1)N1CCCCCC1`, `NC(=S)N/N=C\c1nccc2ccccc12` is lower in growth inhibition: 57% for the first, 40% for the second.

First: O=[N+]([O-])c1ccc2c(c1)C(N1CCN(CCO)CC1)Cc1ccc(F)cc1S2 (stereo not drawn)
Second: Cc1ccc(-n2cc(-c3ccc(Cl)cc3)c(C#N)c2N)cc1
The growth inhibition of the first is lower: -3% for the first, 6% for the second.

Compared with `Clc1cccc(C(Nc2nncs2)Nc2nncs2)c1Cl`, `CCNc1nnc(CSc2nc(-c3ccccc3)c(-c3ccccc3)[nH]2)s1` is lower in growth inhibition: 9% for the first, -1% for the second.

In the case of `O=C(Nc1ccccc1)C(=O)C(C(=O)c1ccccc1)C(c1ccccc1)c1ccccc1` (stereo not drawn), the growth inhibition was 15%.

With `Nc1ccc2c(c1)C(=O)c1cccc(N)c1C2=O` the growth inhibition was 89% (active).
For `COc1ccccc1/C=C1\Sc2scc(-c3cccc([N+](=O)[O-])c3)[n+]2C1=O`, the growth inhibition was 98% (active).

Same assay, conditions: S. cerevisiae rad52 mutant growth inhibition; at 33.0 µM; hits give high values

Going from `CCC/C(Cl)=N\OC(=O)Nc1cccc(C(F)(F)F)c1` to `CC(=O)Nc1ccc2c(c1)C(=Nc1ccc(C(=O)O)cc1)c1ccccc1-2`, the growth inhibition rises from 19% to 47%.

First: Clc1ccccc1C1OC1c1ccccc1Cl (stereo not drawn)
Second: O=C(O)C1OC1(c1cccc(Cl)c1)c1ccccc1Cl (stereo not drawn)
The growth inhibition of the first is lower: -18% for the first, 56% for the second.

First: c1ccc2c(c1)c1ncccc1c1nccnc21
Second: COc1ccc(OC)c2cc3ccccc3cc12
The growth inhibition of the first is higher: 48% for the first, 10% for the second.

Compared with `CCCCCCCCCCCC(=O)N(C)C`, `CCCCCCCCCCNC(=O)OCC` is higher in growth inhibition: 30% for the first, 37% for the second.

First: Cc1ccc(CSC(N)=Nc2ccccc2)cc1C
Second: Cc1ccc(S/N=C\c2ccccc2O)cc1
The growth inhibition of the first is higher: 24% for the first, 0% for the second.

Going from `CCCCCCCCCCC1CCC(=O)O1` (stereo not drawn) to `N#CN1C2CCC1CC(=O)C2`, the growth inhibition falls from 4% to -18%.

First: CC1=C(C)Cc2c(O)ccc(O)c2C1
Second: Cc1ccc(CCC2=CCCc3c2ccc2ccccc32)cc1
The growth inhibition of the first is higher: 20% for the first, 1% for the second.

Compared with `COc1ccc2c(c1)C(=O)c1ccccc1C2`, `CNC(=O)OCc1c(COC(=O)NC)c(-c2ccc(-c3ccccc3)cc2)n(C)c1C` is lower in growth inhibition: 35% for the first, 26% for the second.

Compared with `CCC(=O)OCCn1c2nc(=O)[nH]c(=O)c-2nc2cc(C)c(C)cc21`, `O=[N+]([O-])c1cccc2nccc(NCCCO)c12` is higher in growth inhibition: 0% for the first, 40% for the second.

`O=C(OCCN1CCCCCC1)C(c1ccsc1)C1CCCCC1` (stereo not drawn) and `S=C(N/N=C(/c1ccccc1)c1ccccn1)N1CCCCCC1` are the same in growth inhibition: 57% for the first, 57% for the second.

Compared with `O=[N+]([O-])c1ccc2c(c1)C(N1CCN(CCO)CC1)Cc1ccc(F)cc1S2` (stereo not drawn), `Cc1ccc(-n2cc(-c3ccc(Cl)cc3)c(C#N)c2N)cc1` is higher in growth inhibition: -2% for the first, 17% for the second.

Going from `Clc1cccc(C(Nc2nncs2)Nc2nncs2)c1Cl` to `O=C(Nc1ccccc1)C(=O)C(C(=O)c1ccccc1)C(c1ccccc1)c1ccccc1` (stereo not drawn), the growth inhibition falls from 28% to 23%.

With `[O-][n+]1c2ccc(O)cc2nc2ccc(Cl)cc21` the growth inhibition was 75% (active).
In the case of `COc1cc(C2c3cc4c(cc3OC(NNc3ccccc3)C2C)OCO4)cc(OC)c1OC` (stereo not drawn), the growth inhibition was 93% (active).
For `O=C1c2cc([N+](=O)[O-])ccc2-c2cccc(F)c21`, the growth inhibition was 82% (active).
For `CCCCCCCCCCCC1=C(O)C(=O)C=C(O)C1=O`, the growth inhibition was 88% (active).
For `O=[N+]([O-])c1cc(CCl)ccc1CCl`, the growth inhibition was 95% (active).
For `Nc1ccc2c(c1)C(=O)c1cccc(N)c1C2=O`, the growth inhibition was 93% (active).
In the case of `Oc1c(Br)cc(Br)cc1C1CCCCC1`, the growth inhibition was 97% (active).
In the case of `CC1(C)[C@@H]2CC[C@]1(C)[C@H](OC(=O)CSC#N)C2`, the growth inhibition was 83% (active).
With `Cc1ccc2[nH]c3c(C)c4cc[n+](C)cc4c(C)c3c2c1` the growth inhibition was 89% (active).
For `COc1ccccc1/C=C1\Sc2scc(-c3cccc([N+](=O)[O-])c3)[n+]2C1=O`, the growth inhibition was 97% (active).
With `NC(=S)N/N=C\c1nccc2ccccc12` the growth inhibition was 95% (active).
In the case of `O=C(OCC=C1CCCC1)c1cc([N+](=O)[O-])cc([N+](=O)[O-])c1`, the growth inhibition was 85% (active).
In the case of `COc1ccccc1C(=O)OCC1CCCN2CCCCC12` (stereo not drawn), the growth inhibition was 76% (active).
For `CCNc1nnc(CSc2nc(-c3ccccc3)c(-c3ccccc3)[nH]2)s1`, the growth inhibition was 86% (active).
In the case of `O=C1c2ccccc2-c2n[nH]c3cccc1c23`, the growth inhibition was 84% (active).
